Data on 8 compounds can be found in PubChem BioAssay AID602182 (The Scripps Research Institute Molecular Screening Center, 2012).

The list shows a part of the results. Active and inactive are the calls of the source. No rule for the calls is given here.

This test is described as follows: GFP fluorescence inhibitors and quenchers, dose response, artefact control for Rin1-Abl interaction inhibitor project, biochemical (AID 602182).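 Also: ABL1-eGFP fusion protein alone without its RIN1 binding partner.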 The following applies: GFP fluorescence interference/quenching counterscreen. A general note: Counterscreens check selectivity or assay interference.
In the case of `CN(C(=O)c1ccc(NC(=O)Cc2cccc(NC(=O)C3CCN(C(=O)c4ccccc4)CC3)c2)cc1)C1CC1`, the IC50 is > 67.6 µM (inactive). For `CC(OC(=O)c1ccccc1NCCO)C(=O)Nc1ccnn1C(C)C` (stereo not drawn) the value was > 67.5 µM (inactive); for `Cc1ccccc1CN1C[C@@H]2C[C@@H](c3ccc4nsnc4c3)N3CCC[C@@]23C1=O`, > 67.5 µM (inactive); for `C=CCn1c2ccccc2c2nnc(SCc3[nH]c(=O)[nH]c3C(=O)CCCCC(=O)OCC)nc21`, > 67.5 µM (inactive). For `C[C@@H]1CN([C@H](C)CO)S(=O)(=O)c2ccc(C#C[C@@H](C)O)cc2O[C@@H]1CN(C)Cc1ccc(-c2ccccc2)cc1` the value was > 67.5 µM (inactive). As for `CN(Cc1c(F)cccc1Cl)C(=O)CNC(=O)c1ccc2c(c1)OCO2`, the figure is > 67.6 µM (inactive); as for `CCOC(=O)N1CCN(C(=O)C2CCN(c3ncnc4c3sc3cccc(F)c34)CC2)CC1`, > 67.6 µM (inactive); as for `Nc1cc(=O)c2[nH]cnc2[nH]1`, > 67.7 µM (inactive).

What is called IC50 is the concentration that gives 50% inhibition.
